Results as given in PubChem BioAssay AID1259415 (National Center for Advancing Translational Sciences (NCATS), 2018).
Out of some 410,000 compounds screened, about 18,000 (4.4%) were called active. Roughly 7% stayed inconclusive and do not appear here. The list comes from a sample in which actives are over-represented; it also holds similar structures and randomly drawn compounds. A number with no mark means an inactive call. Cut-off read from the data, not from the text of the source: active = activity change below about -60%; inconclusive = no clear call, values can overlap the other calls; inactive = above about -39%.
% is set by controls: 0 for no effect and ±100 for the full control effect.

Experiment: qHTS Assay for inhibitors of the human cytomegalovirus (HCMV)
Conditions: HFF cells, HCMV-luciferase reporter, 72 h; at 57.5 µM; stronger effect = lower value
Outline: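 Screen run at 2 compound doses on HFFs infected with reporter HCMV, MOI 1 PFU/cell. Luciferase activity from cell lysates at 72 h post infection gave inhibition relative to buffer-only and Salinomycin wells.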
With `Cc1ccc(C)c(NC(=O)c2ccc3nccnc3c2)c1` the activity change, negative = inhibition was -67% (active).
For `Cc1ccccc1-c1nc(SCC(=O)N(C)c2ccccc2)c2c(=O)n(C)c(=O)n(C)c2n1`, the activity change, negative = inhibition was 27.2%.
For `COCCNC(=S)N/N=C/c1c(C)[nH]c2ccccc12`, the activity change, negative = inhibition was -68.5% (active).
In the case of `CCN(CCCNC(=O)c1ccc2c(c1)NC(=O)CN2C)c1cccc(C)c1`, the activity change, negative = inhibition was -95.1% (active).
In the case of `O=C(Nc1ccc(Cl)cc1)c1cccc(OC(=S)N2CCOCC2)c1`, the activity change, negative = inhibition was -103% (active).
With `Cc1nc2nc(NCc3cccc(Br)c3)[nH]n2c(=O)c1Cc1ccccc1` the activity change, negative = inhibition was -3.03%.
`CCOC(=O)c1c(C)[nH]c(C)c1S(=O)(=O)N1CCCC(C(=O)NCc2ccccc2Cl)C1` (configuration not stated) showed an activity change, negative = inhibition of -15.8%.
For `Cc1ccc(NC(=O)CSc2nc3c([nH]c4ccccc43)c(=O)n2-c2ccccc2)c(C)c1`, the activity change, negative = inhibition was -65.4% (active).
Work on `CCC(c1nc2ccccc2[nH]1)n1c(=O)c(-c2cccs2)nc2ccccc21` (configuration not stated) yielded an activity change, negative = inhibition of -2.85%.
Compound `Cc1c(Cl)cccc1NC(=O)C1CCCN(c2ncnc3onc(C)c23)C1` (configuration not stated) has an activity change, negative = inhibition of 4.4%.
Work on `CCn1c(CNC(=O)C23CC4CC(CC(C4)C2)C3)nnc1SCC(=O)Nc1ccc(OC)cc1` yielded an activity change, negative = inhibition of 10%.
`Cc1ccc(OCC(=O)OCc2cc(=O)n3nc(C4CC4)sc3n2)cc1C` gave an activity change, negative = inhibition of -1.4%.
`COc1ccccc1CNS(=O)(=O)CC12CCC(CC1=O)C2(C)C` (configuration not stated) gave an activity change, negative = inhibition of 6.14%.
For `CCn1c2ccccc2c2nnc(N3CCN(c4cc(C)ccc4C)CC3)nc21`, the activity change, negative = inhibition was -34%.
For `CCOc1ccccc1C(=O)Nc1ccc2c(c1)N(C)C(=O)c1ccccc1S2`, the activity change, negative = inhibition was 5.48%.
With `COc1cc(OC)cc(C(=O)N[C@H](C(=O)Nc2nc3ccccc3[nH]2)C(C)C)c1` the activity change, negative = inhibition was -77% (active).
`COC(=O)c1cc(NC(=O)CCS(=O)(=O)c2cc(Br)cc3c2N(C(=O)C2CC2)CC3)cc(C(=O)OC)c1` gave an activity change, negative = inhibition of 3.41%.
`CCOc1cc2[nH]c(=O)n(Cc3ccc(C(=O)NCCCN4CCCC4=O)cc3)c(=O)c2cc1OCC` gave an activity change, negative = inhibition of -26.6%.
In the case of `CCOC(=O)c1cccc(NS(=O)(=O)c2cn(C)c(C)n2)c1`, the activity change, negative = inhibition was 2.44%.
`COc1ccc(CNCCc2c[nH]c3ccccc23)cc1OC` gave an activity change, negative = inhibition of 4.34%.
`COc1ccc(Cl)cc1NC(=O)Cn1nc(-c2ccc(C)cc2)n(C)c1=S` showed an activity change, negative = inhibition of 3.99%.
`CS(=O)(=O)N1CCc2nc(-c3ccccc3)sc2C1` showed an activity change, negative = inhibition of 154%.
In the case of `Cc1cccc(Cn2c(=O)n(CCC(=O)NCCc3ccc(Cl)cc3)c(=O)c3sccc32)c1`, the activity change, negative = inhibition was -10.1%.
Compound `CCc1ccc(Sc2cc(C(=O)NCCCOC(C)C)c3ccccc3n2)cc1` has an activity change, negative = inhibition of -34.7%.
Work on `COc1ccc(N2C(=O)CS(=O)(=O)C23C(=O)N(Cc2ccc(C)cc2)c2ccccc23)cc1Cl` (configuration not stated) yielded an activity change, negative = inhibition of -12.4%.
Work on `CN(c1ccccc1)S(=O)(=O)c1ccc(C(=O)NCc2cccnc2)cc1` yielded an activity change, negative = inhibition of -0.899%.
`Cc1ccccc1-n1c(=O)c2ccccc2n(Cc2ccc(F)cc2)c1=O` showed an activity change, negative = inhibition of -13.5%.
With `CCn1c(CN2CCC(C)CC2)nc2cc(NC(=O)c3ccccc3[N+](=O)[O-])ccc21` the activity change, negative = inhibition was -37.4%.
In the case of `CC(C)C(=O)Nc1nnc(SCC(=O)N2C(C)CCCC2C)s1` (configuration not stated), the activity change, negative = inhibition was -28.8%.
In the case of `O=C(NCc1ccccc1)c1ccc2c(c1)nc1n2CCCCC1`, the activity change, negative = inhibition was 27.3%.
In the case of `Cc1ccc(C)c(N2CCN(C(=O)Cn3nc(C)c4sc5ccccc5c4c3=O)CC2)c1`, the activity change, negative = inhibition was 23.4%.
Work on `CC(=O)N1CCN(c2ccc(NCc3ccc(C(C)C)cc3)cc2)CC1` yielded an activity change, negative = inhibition of -36.3%.
Compound `O=[N+]([O-])c1cccc(/C([O-])=C(/C(=S)Nc2ccccc2F)[n+]2ccccc2)c1` has an activity change, negative = inhibition of 18%.
For `CCn1c(CC(=O)Nc2ccc(C)cc2)nnc1SCC(=O)Nc1nc(C)cs1`, the activity change, negative = inhibition was 28.7%.
In the case of `COCC(C)n1c(C)cc(C(=O)COc2ccc(C)nc2[N+](=O)[O-])c1C` (configuration not stated), the activity change, negative = inhibition was -71.3% (active).
With `COc1cc(NC(=O)COC(=O)c2cc(S(=O)(=O)N3CCOCC3)ccc2F)cc(OC)c1` the activity change, negative = inhibition was -68.7% (active).
In the case of `Cc1c(NC(=O)CSc2cccc3cccnc23)c(=O)n(-c2ccccc2)n1C`, the activity change, negative = inhibition was -83.5% (active).
For `CCOc1ccc(Nc2nc(Cc3nnc(SCC(=O)c4ccc(C)cc4)o3)cs2)cc1`, the activity change, negative = inhibition was -18.3%.
With `CCc1n[nH]c(=S)n1/N=C/c1c[nH]c2ccc(Br)cc12` the activity change, negative = inhibition was -6.5%.
With `COc1ccc(C(=O)Nc2ccc(-n3nncc3-c3ccccc3)cc2)cc1OC` the activity change, negative = inhibition was -6.64%.
With `CN(c1ccc2nc3ccccc3c(=O)n2n1)C1CCCCC1` the activity change, negative = inhibition was -90% (active).
With `C/C(=N\Nc1nc(N2CCOCC2)nc(N2CCOCC2)n1)c1ccc([N+](=O)[O-])cc1` the activity change, negative = inhibition was -66% (active).
In the case of `COC(=O)c1ccc(NC(=O)c2cnn(-c3ccc(Cl)cc3)c2C2CCN(C(=O)OC(C)(C)C)CC2)cc1`, the activity change, negative = inhibition was 0% (active).
With `COc1ccc(-c2nc(SCC(=O)N3CCCCC3C)n[nH]2)cc1` (configuration not stated) the activity change, negative = inhibition was 1.78%.
For `COc1ccc(Cn2c(-c3ccc(Cl)cc3)c[n+]3ccccc23)cc1`, the activity change, negative = inhibition was -95.3% (active).
`COc1ccc(Cc2n[nH]c(=S)n2NC(=O)Nc2ccc(C)cc2)cc1` gave an activity change, negative = inhibition of 4.71%.
For `O=C(NCCc1ccc(Cl)cc1)c1ccc2c(c1)N(Cc1ccc(F)cc1)C(=O)CS2`, the activity change, negative = inhibition was 2.62%.
For `Cc1sc2ncnc(N3CCC(C(=O)Nc4ccc(F)cc4Cl)CC3)c2c1C`, the activity change, negative = inhibition was -21.6%.
Compound `CCOc1ccccc1-n1c(SCC(=O)NCc2ccco2)nnc1-c1ccncc1` has an activity change, negative = inhibition of 24.1%.
For `Cc1cccc(C)c1-n1nnnc1C1C(=O)NC(=S)N1c1ccccc1` (configuration not stated), the activity change, negative = inhibition was 26.7%.
Compound `Cc1cc(C)cc(NC(=O)CCCc2nc(-c3ccccc3Cl)no2)c1` has an activity change, negative = inhibition of -10.6%.
Work on `CCN(C(=O)COC(=O)c1cc(S(=O)(=O)N2CCc3ccccc32)ccc1OC)C1CCS(=O)(=O)C1` (configuration not stated) yielded an activity change, negative = inhibition of -18%.
For `Cc1ccc(Nc2nc(Cl)c(C=O)s2)cc1`, the activity change, negative = inhibition was -12.1%.
Compound `CN(C)c1ccc(NC(=S)N(CCc2ccccc2)C2CC(=O)N(c3c(Cl)cccc3Cl)C2=O)cc1` (configuration not stated) has an activity change, negative = inhibition of -21.4%.
For `Cc1ccn(CC(=O)NC2CCCN(Cc3ccccc3F)C2)n1` (configuration not stated), the activity change, negative = inhibition was -8.34%.
In the case of `CCCCC(=O)Nc1ccc(C(=O)Nc2cc(C(F)(F)F)ccc2Cl)cc1`, the activity change, negative = inhibition was -64% (active).
In the case of `CCCc1cc(=O)oc2c(C)c(O)c(CN3CCCCC3)cc12`, the activity change, negative = inhibition was -20.3%.
`COc1ccccc1CNC(=O)COC(=O)c1sc(C)nc1C` gave an activity change, negative = inhibition of -2.84%.
Compound `O=C(C1CCN(S(=O)(=O)c2cccs2)CC1)N1CCCCCC1` has an activity change, negative = inhibition of -4.69%.
`Cc1ccc(-c2nn(CCC(=O)Nc3ccc(OC(F)(F)F)cc3)c(=O)c3ccccc23)cc1` showed an activity change, negative = inhibition of 0.866%.
For `COc1cc(C2c3c(oc4ccccc4c3=O)C(=O)N2c2nc(C)c(C)s2)ccc1O` (configuration not stated), the activity change, negative = inhibition was -20.1%.
For `Cc1cc(N2C(=O)C(=O)/C(=C(/O)c3ccccc3)C2c2cccc(Br)c2)no1` (configuration not stated), the activity change, negative = inhibition was -20.6%.
In the case of `Cc1ccc(C(=O)C[n+]2cc(-c3ccccc3)n3c2CCCCC3)cc1`, the activity change, negative = inhibition was -92.1% (active).
For `Cc1c(NS(=O)(=O)c2cccc(C(=O)Nc3ccc(SC(F)F)cc3)c2)c(=O)n(-c2ccccc2)n1C`, the activity change, negative = inhibition was -2.26%.
For `COc1ccc(CCn2c(O)c(C=NC3CC3)c(=O)[nH]c2=O)cc1OC`, the activity change, negative = inhibition was -4.78%.
Work on `CC(=O)Nc1ccc(S(=O)(=O)N2CCC(C(=O)NC3CC3)CC2)cc1` yielded an activity change, negative = inhibition of 6.71%.
For `COc1ccc(S(=O)(=O)c2cn(C)c3cc(N4CCCCC4)c(F)cc3c2=O)cc1`, the activity change, negative = inhibition was -2.52%.
`COc1ccc(NC(=O)CCc2nnc3n(CC(C)C)c(=O)c4ccccc4n23)cc1OC` gave an activity change, negative = inhibition of -15.8%.
`O=C(C1COc2ccccc2O1)N(Cc1cccnc1)c1nc2c(F)cc(F)cc2s1` (configuration not stated) showed an activity change, negative = inhibition of 0%.
With `Oc1cccc2cc(-c3ccncc3)cnc12` the activity change, negative = inhibition was -101% (active).
`COc1ccccc1N(C)S(=O)(=O)c1ccc(C(=O)N2CCC(C(N)=O)CC2)cc1` showed an activity change, negative = inhibition of 63.1%.
In the case of `CCOC(=O)c1sc(-c2cccc([N+](=O)[O-])c2)cc1N`, the activity change, negative = inhibition was 0.0939%.
With `COc1cccc(NC(=O)CN2C(=O)c3ccccc3Sc3ncccc32)c1` the activity change, negative = inhibition was 35.8%.
In the case of `CCCCc1cc(=O)oc2c(C)c(OCC(=O)N3CCC(C(N)=O)CC3)ccc12`, the activity change, negative = inhibition was -17.9%.
With `Cc1cc(=O)n2[nH]c(-c3sccc3-n3c(C)ccc3C)cc2n1` the activity change, negative = inhibition was -64.1% (active).
`CCN(CC)C(=O)CSC1c2ccccc2C(=O)N1c1ccccc1` (configuration not stated) showed an activity change, negative = inhibition of -6.4%.
In the case of `COc1ccc(CCNc2cc(N3CCN(C(=O)c4ccccc4OC)CC3)ccc2[N+](=O)[O-])cc1OC`, the activity change, negative = inhibition was -94% (active).
In the case of `Cc1ccc(C)c(-n2c(SCC(=O)O)nc3sc4c(c3c2=O)CCCC4)c1`, the activity change, negative = inhibition was -26%.
With `CC(=O)Nc1ccc(NC(=O)C(C)OC(=O)c2ccccc2C(=O)c2ccc(Cl)c([N+](=O)[O-])c2)cc1` (configuration not stated) the activity change, negative = inhibition was -83.7% (active).
Work on `O=C(Cn1nc(C(F)(F)F)c2c1CCC2)NCc1ccc(F)cc1` yielded an activity change, negative = inhibition of -0.659%.
With `CN(C(=O)CSc1nc2ccc(NC(=O)COc3ccccc3)cc2s1)c1ccccc1` the activity change, negative = inhibition was -30%.
For `O=C(CNCc1ccc(Cl)cc1)Nc1cccc(C(=O)O)c1`, the activity change, negative = inhibition was -4.42%.
Work on `O=C(C1CCN(S(=O)(=O)c2cnc[nH]2)CC1)N1CCN(Cc2ccc3c(c2)OCO3)CC1` yielded an activity change, negative = inhibition of 9.71%.
For `O=C(NCCc1ccccc1)C(=O)NCC(c1ccco1)S(=O)(=O)c1ccccc1` (configuration not stated), the activity change, negative = inhibition was -21.8%.
`CCc1ccc(CNC(=O)C2CCN(c3nnc(C)c4c(C)n(-c5ccc(C)cc5)nc34)CC2)cc1` showed an activity change, negative = inhibition of -8.15%.
For `Cc1cccc(N2CCN(c3ccc(C(=O)O)cc3NC(=O)c3ccccc3F)CC2C)c1` (configuration not stated), the activity change, negative = inhibition was -4.85%.
For `COc1ccc(CCNC(=O)CSCc2ccc(Br)cc2)cc1OC`, the activity change, negative = inhibition was -9.05%.
